Reference: PubChem BioAssay (NCATS)
Inconclusive results are not listed. A number with no mark means an inactive call. Calls of active or inactive are those of the source. Calls follow the shape of the dose curve; as a rule, active = well fitted inhibition curve with a large enough effect; inconclusive = small, poorly fitted or top-dose-only effect; inactive = flat fitted curve, though single readings scatter.

Test: P-glycoprotein substrates identified in KB-8-5-11 adenocarcinoma cell line, qHTS therapeutic library screen (AID 1346987); also: nearly all actives have a fitted effect of over 65% in size
Conditions: KB-8-5-11 (P-gp overexpressing) viability, CellTiter-Glo, 72 h; series mostly up to 44.5 µM; activity change, negative = cytotoxicity: at the top concentration
Method in brief: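 Compounds are pinned in dose-response onto KB-8-5-11 cells (500 cells/well, colchicine-free medium) and left 72 h at 37 degree C. CellTiter-Glo luminescence then yields AC50 values.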
% is scaled to controls: 0 for no effect and ±100 for the full control effect; potency is read from the fitted curve at half-maximal effect.

With `COc1ccc(CCN2CCC(Nc3nc4ccccc4n3Cc3ccc(F)cc3)CC2)cc1` as the compound, how does the Potency read?
Its Potency is 20.6 µM (active).

With `CN1CCC(=C2c3ccccc3Sc3ccccc32)CC1` as the compound, how does the Potency read?
Its Potency is 9.2 µM (active).

Which “activity change, negative = cytotoxicity” value does the source give for `CC(=O)c1ccc2c(c1)N(CCCN1CCC(CCO)CC1)c1ccccc1S2` here?
The value was -19% [at 17.3 µM].

With `CC(=O)O[C@H]1C[C@@H]2CC[C@@H]3[C@H](CC[C@@]4(C)[C@H]3C[C@H]([N+]3(C)CCCCC3)[C@@H]4OC(C)=O)[C@@]2(C)C[C@@H]1[N+]1(C)CCCCC1` as the compound, how does the “activity change, negative = cytotoxicity” value read?
Its value is -5.26%.

With `COc1cc(C=C2CCC/C(=C\c3ccc(O)c(OC)c3)C2=O)ccc1O` as the compound, how does the Potency read?
Its Potency is 25.9 µM (active).

Which Potency does the source give for `COc1cc2c(cc1OC)C(C(C(=O)N(CCc1ccc(OC)c(OC)c1OC)CCc1ccc(OC)c(OC)c1OC)c1ccccc1)=NCC2` (configuration not stated) here?
The Potency was 9.2 µM (active).

Which “activity change, negative = cytotoxicity” value does the source give for `C/C=C/c1ccc(OC)cc1` here?
The value was 1.26%.

Which “activity change, negative = cytotoxicity” value does the source give for `C1CCc2nnnn2CC1` here?
Its value is 2.15%.

Which “activity change, negative = cytotoxicity” value does the source give for `CCOC(=O)COc1ccc2c(C)c(CCN(CC)CC)c(=O)oc2c1Cl` here?
Its value is -4.83%.

For `O=C1CCC(c2ccc(-n3ccnc3)cc2)=NN1`, which Potency is on record?
The Potency was 1.46 µM (active).

With `C[N+]1(CCCCC[N+]2(C)CCCC2)CCCC1` as the compound, how does the “activity change, negative = cytotoxicity” value read?
The value was -1.69%.

With `c1ccc(CNCCNCc2ccccc2)cc1` as the compound, how does the “activity change, negative = cytotoxicity” value read?
The value was -9.2%.

For `CN=C(NC#N)NCCSCc1csc(N=C(N)N)n1`, which “activity change, negative = cytotoxicity” value is on record?
Its value is 20.4%.

Which Potency does the source give for `O=C(OCCOCCO)c1ccccc1Nc1cccc(C(F)(F)F)c1` here?
Its Potency is “inactive”.

Which “activity change, negative = cytotoxicity” value does the source give for `NC(CO)(CO)CO` here?
Its value is 4.74%.

With `CCCCN1CCCC1C(=O)Nc1c(C)cc(C)cc1C` (configuration not stated) as the compound, how does the “activity change, negative = cytotoxicity” value read?
Its value is -21.5%.

Which “activity change, negative = cytotoxicity” value does the source give for `CCOC(=O)c1cccc(N)c1` here?
The value was 0.468%.

With `CC(C)COC(=O)OCN1C(=O)CN(CCN2CC(=O)N(COC(=O)OCC(C)C)C(=O)C2)CC1=O` as the compound, how does the “activity change, negative = cytotoxicity” value read?
Its value is 2.39%.

Which “activity change, negative = cytotoxicity” value does the source give for `CCN1CCCC1=O` here?
The value was -11.8%.

For `Cc1cc(N)c2cc(NC(=O)Nc3ccc4nc(C)cc(N)c4c3)ccc2n1`, which “activity change, negative = cytotoxicity” value is on record?
The value was -5.99%.

Which “activity change, negative = cytotoxicity” value does the source give for `CCCCCC=CCC=CCCCCCCCC(=O)OCC` here?
Its value is -12.1%.

For `Oc1c(Cl)cc(Cl)cc1Sc1cc(Cl)cc(Cl)c1O`, which Potency is on record?
Its Potency is 4.61 µM (active).

Which “activity change, negative = cytotoxicity” value does the source give for `CCOC(=O)[C@H](CCc1ccccc1)N[C@@H](C)C(=O)N1Cc2ccccc2C[C@H]1C(=O)O` here?
Its value is -23.2%.

With `C[C@]12C=CC(=O)C=C1CC[C@@H]1[C@@H]2[C@@H](O)C[C@@]2(C)[C@H]1CC[C@]2(O)C(=O)CO` as the compound, how does the “activity change, negative = cytotoxicity” value read?
The value was -5.74%.

Which “activity change, negative = cytotoxicity” value does the source give for `CCCCCCC[N+](CC)(CC)CCCCc1ccc(Cl)cc1` here?
The value was -7.7% [at 17.3 µM].

With `Cc1ccc(O)c2ncccc12` as the compound, how does the “activity change, negative = cytotoxicity” value read?
The value was -13.6%.

With `CC(=O)N/N=C/c1ccc([N+](=O)[O-])o1` as the compound, how does the “activity change, negative = cytotoxicity” value read?
The value was -21.6%.
